# Results: the supplement of paper PMC6331611
# ± gives the standard deviation of the averaged measurements. The full ranking holds about 1,600 compounds; the median of “normalized growth (OD600, IQM-normalized) in LPM” is about 1, and the lowest 2% start at about 0.014. For the sample, the lowest values were picked, then their nearest neighbours and some compounds at random.
# Tested on: Salmonella enterica serovar Typhimurium SL1344
# Test: normalized growth (OD600, IQM-normalized) in LPM (fraction of plate interquartile mean); higher = more bacterial growth (less inhibition)
# Settings: LPM pH 5.8; 10 µM; 16 h
row,Compound,normalized growth
1,Cc1cc(C)cc(OCC2CNC(=O)O2)c1 (centres undefined),1.02 ± 0.03
2,CCn1cc(C(=O)O)c(=O)c2cc(F)c(N3CCNCC3)cc21,0.0247 ± 0.0053
3,COc1ccc2cc(C(C)C(=O)O)ccc2c1 (centres undefined),1.07 ± 0.032
4,O=C(O)CCC(=O)OC[C@@H](NC(=O)C(Cl)Cl)[C@H](O)c1ccc([N+](=O)[O-])cc1,0.014 ± 0.00072
5,CCCCCCNC(=O)n1cc(F)c(=O)[nH]c1=O,0.007569 ± 7.1e-05
6,CC1CCc2c(N3CCC(O)CC3)c(F)cc3c(=O)c(C(=O)O)cn1c23 (centres undefined),0.0179 ± 0.013
7,CC(=O)NC(Cc1ccccc1)C(=O)O (centres undefined),0.957 ± 0.064
8,Cc1cc2nc3c(=O)[nH]c(=O)nc-3n(CC(O)C(O)C(O)COP(=O)(O)O)c2cc1C (centres undefined),0.822 ± 0.056
9,CC1(C)O[C@@H]2C[C@H]3[C@@H]4C[C@H](F)C5=CC(=O)C=C[C@]5(C)[C@H]4[C@@H](O)C[C@]3(C)[C@]2(C(=O)CO)O1,0.921 ± 0.042
10,N[C@@H](Cc1ccc(O)cc1)C(=O)O,0.979 ± 0.02
11,Nc1ncn([C@@H]2O[C@H](CO)[C@@H](O)[C@H]2O)c(=O)n1,0.0134 ± 0.00024
12,COc1cc([C@@H]2c3cc4c(cc3[C@@H](O[C@@H]3O[C@@H]5CO[C@@H](c6cccs6)O[C@H]5[C@H](O)[C@H]3O)[C@H]3COC(=O)[C@H]23)OCO4)cc(OC)c1O,0.882 ± 0.027
13,CC1CCc2cc(F)cc3c(=O)c(C(=O)O)cn1c23 (centres undefined),0.0174 ± 0.0072
14,CN(C)[C@@H]1C(O)=C(C(N)=O)C(=O)[C@@]2(O)C(O)=C3C(=O)c4c(O)cccc4[C@@](C)(O)[C@H]3C[C@@H]12,0.0127 ± 0.00026
15,CC(C)[C@H](NC(=O)[C@H](CC(=O)O)NC(=O)[C@H](CCCCN)NC(=O)[C@@H](N)CCCN=C(N)N)C(=O)N[C@@H](Cc1ccc(O)cc1)C(=O)O,0.991 ± 0.011
16,CCn1cc(C(=O)O)c(=O)c2cc(F)c(N3CCNC(C)C3)c(F)c21 (centres undefined),0.0416 ± 0.00075
17,O=C(O)C(=O)O.[NH-][C@@H]1CCCC[C@H]1[NH-].[Pt+2],0.742 ± 0.017
18,C[C@@H]1CN(c2c(F)c(F)c3c(=O)c(C(=O)O)cn(C4CC4)c3c2F)C[C@H](C)N1,0.0487 ± 0.0099
19,Nc1nc(Cl)nc2c1ncn2[C@@H]1O[C@H](CO)[C@@H](O)[C@@H]1F,1.11 ± 0.025
20,CN(C)CCN(Cc1ccccc1)c1ccccn1,0.906 ± 0.035
21,CCOC(=O)COc1ccc2c(=O)cc(-c3ccccc3)oc2c1,1.01 ± 0.035
22,C=C1c2c(Cl)ccc(O)c2C(=O)C2=C(O)[C@]3(O)C(=O)C(C(N)=O)=C(O)[C@@H](N(C)C)[C@@H]3[C@@H](O)[C@H]12.O=C(O)c1cc(S(=O)(=O)O)ccc1O,0.0199 ± 0.00036

row,Compound,normalized growth
1,CCCCCCCCCCCCCCCC(=O)OC[C@@H](NC(=O)C(Cl)Cl)[C@H](O)c1ccc([N+](=O)[O-])cc1,1.04 ± 0.082
2,C/C(=C\C(=O)OCCCCCCCCC(=O)O)C[C@@H]1OC[C@H](C[C@@H]2O[C@H]2[C@@H](C)[C@H](C)O)[C@@H](O)[C@H]1O,0.00952 ± 0.00017
3,Cc1cc(C2CCCCC2)n(O)c(=O)c1,0.183 ± 0.014
4,CC(C)C[C@@H]1NC(=O)[C@H](CCCN)NC(=O)[C@H](C(C)C)NC(=O)[C@H](Cc2ccc(O)cc2)N[C@@H](CCC(=O)O)C(=O)N[C@@H](CC(N)=O)C(=O)[C@@H](Cc2ccccc2)NC(=O)[C@H](Cc2ccccc2)NC(=O)[C@@H]2CCCN2C(=O)[C@@H](Cc2ccccc2)NC1=O,0.992 ± 0.1
5,CN1CCN(c2cc3c(cc2F)c(=O)c(C(=O)O)cn3-c2ccc(F)cc2)CC1,0.0108 ± 0.00018
6,Nc1nc(=O)[nH]cc1F,0.742 ± 0.12
7,O=C([O-])[C@H]1/C(=C/CO)O[C@@H]2CC(=O)N21.[Li+],1.12 ± 0.076
8,O=C(OC[C@H]1O[C@@H](OC(=O)c2cc(O)c(O)c(OC(=O)c3cc(O)c(O)c(O)c3)c2)[C@H](OC(=O)c2cc(O)c(O)c(OC(=O)c3cc(O)c(O)c(O)c3)c2)[C@@H](OC(=O)c2cc(O)c(O)c(OC(=O)c3cc(O)c(O)c(O)c3)c2)[C@@H]1OC(=O)c1cc(O)c(O)c(OC(=O)c2cc(O)c(O)c(O)c2)c1)c1cc(O)c(O)c(OC(=O)c2cc(O)c(O)c(O)c2)c1,1.08 ± 0.013
9,CC(=O)OCC(=O)[C@@]1(O)CC[C@H]2[C@@H]3CCC4=CC(=O)CC[C@]4(C)[C@@]3(F)[C@@H](O)C[C@@]21C,1.09 ± 0.11
10,Clc1ccccc1CN1CCc2sccc2C1,1.02 ± 0.037
11,C/C=C(/C(=C/C)c1ccc(O)cc1)c1ccc(O)cc1,1.04 ± 0.035
12,CCCCCCOc1ccccc1C(N)=O,1.01 ± 0.048
13,CCN(CC)C(=O)/C(C#N)=C/c1cc(O)c(O)c([N+](=O)[O-])c1,0.924 ± 0.023
14,CN(C)c1ccc(O)c2c1C[C@H]1C[C@H]3[C@H](N(C)C)C(O)=C(C(N)=O)C(=O)[C@@]3(O)C(O)=C1C2=O,0.0111 ± 0.00049
15,C=COCC(F)(F)F,0.991 ± 0.044
16,O=C(O)c1cn(C2CC2)c2cc(N3CCNCC3)c(F)cc2c1=O,0.0145 ± 0.0063
17,COc1c(N2CCNC(C)C2)c(F)cc2c(=O)c(C(=O)O)cn(C3CC3)c12 (centres undefined),0.0158 ± 0.0074
18,O=C1C(CC[S+]([O-])c2ccccc2)C(=O)N(c2ccccc2)N1c1ccccc1 (centres undefined),1.097 ± 0.0059
19,CO[C@@]1(NC(=O)C2SC(=C(C(N)=O)C(=O)O)S2)C(=O)N2C(C(=O)O)=C(CSc3nnnn3C)CS[C@@H]21 (some centres undefined),0.00904 ± 0.00015
20,CC(=O)OCC[N+](C)(C)C,1.05 ± 0.023
21,CCc1cn([C@H]2C[C@H](O)[C@@H](CO)O2)c(=O)[nH]c1=O,0.664 ± 0.046
22,COc1cccc(OC)c1C(=O)N[C@@H]1C(=O)N2[C@@H]1SC(C)(C)[C@@H]2C(=O)O,1.12 ± 0.019
